For nine targets, log2 fold change results are on record in the supplement of paper PMC10849652.

Holding throughout (experiment): log2 fold change, soluble protein after heating vs DMSO (PISA); higher = thermal stabilisation; K562 lysate, 10 uM; active = over 0.2 and 3.5 SD of the protein, either way, in both replicates (recomputed)
Compound in assay [1]: NCC(=O)Nc1ccc(-n2nc(C(F)(F)F)cc2-c2ccc3c(ccc4ccccc43)c2)cc1
Put shortly: (§1)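 Pellets of K562 cells were dounce-homogenised in PBS pH 7.4 with 1 mM MgCl2, and the crude extract was held at 1 mg/mL protein for a 30 min treatment with 10 μM compound. Aliquots were heated for 3 min over 48°C-58°C and pooled before NP-40 was added to 0.5% at 4°C. The supernatant from 21,000xg for 90 min was quantified by TMTpro 16plex LC-MS/MS with channel sums equalised. Values are reported from duplicates as log-two fold change in thermal stability relative to solvent controls.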

Compound in assay [2]: O=C(CCCCCCC(=O)Nc1ccccc1)NO [vorinostat]
Put shortly:
as §1

Compound in assay [3]: O=C(O)c1ccc2c(c1)nc(Nc1cccc(Cl)c1)c1ccncc12 [silmitasertib]
The procedure, abridged: as §1

Compound in assay [4]: O=C1NC(=O)C(c2cnc3ccccn23)=C1c1cn2c3c(cc(F)cc13)CN(C(=O)N1CCCCC1)CC2
Put shortly:
as §1

Compound in assay [5]: c1cn2cc(-c3ccc4cn[nH]c4c3)nc(Nc3ccc(N4CCOCC4)cc3)c2n1 [entospletinib]
The procedure, abridged: as §1

About 8,800 targets were measured; listed, in parts, are those with a hit and a random draw of the rest. About 0.5% of all pairs of compound and target were hits. A number with no mark means an inactive call.

Chain of UniProt O43149 (O43149 whole entry, looked up): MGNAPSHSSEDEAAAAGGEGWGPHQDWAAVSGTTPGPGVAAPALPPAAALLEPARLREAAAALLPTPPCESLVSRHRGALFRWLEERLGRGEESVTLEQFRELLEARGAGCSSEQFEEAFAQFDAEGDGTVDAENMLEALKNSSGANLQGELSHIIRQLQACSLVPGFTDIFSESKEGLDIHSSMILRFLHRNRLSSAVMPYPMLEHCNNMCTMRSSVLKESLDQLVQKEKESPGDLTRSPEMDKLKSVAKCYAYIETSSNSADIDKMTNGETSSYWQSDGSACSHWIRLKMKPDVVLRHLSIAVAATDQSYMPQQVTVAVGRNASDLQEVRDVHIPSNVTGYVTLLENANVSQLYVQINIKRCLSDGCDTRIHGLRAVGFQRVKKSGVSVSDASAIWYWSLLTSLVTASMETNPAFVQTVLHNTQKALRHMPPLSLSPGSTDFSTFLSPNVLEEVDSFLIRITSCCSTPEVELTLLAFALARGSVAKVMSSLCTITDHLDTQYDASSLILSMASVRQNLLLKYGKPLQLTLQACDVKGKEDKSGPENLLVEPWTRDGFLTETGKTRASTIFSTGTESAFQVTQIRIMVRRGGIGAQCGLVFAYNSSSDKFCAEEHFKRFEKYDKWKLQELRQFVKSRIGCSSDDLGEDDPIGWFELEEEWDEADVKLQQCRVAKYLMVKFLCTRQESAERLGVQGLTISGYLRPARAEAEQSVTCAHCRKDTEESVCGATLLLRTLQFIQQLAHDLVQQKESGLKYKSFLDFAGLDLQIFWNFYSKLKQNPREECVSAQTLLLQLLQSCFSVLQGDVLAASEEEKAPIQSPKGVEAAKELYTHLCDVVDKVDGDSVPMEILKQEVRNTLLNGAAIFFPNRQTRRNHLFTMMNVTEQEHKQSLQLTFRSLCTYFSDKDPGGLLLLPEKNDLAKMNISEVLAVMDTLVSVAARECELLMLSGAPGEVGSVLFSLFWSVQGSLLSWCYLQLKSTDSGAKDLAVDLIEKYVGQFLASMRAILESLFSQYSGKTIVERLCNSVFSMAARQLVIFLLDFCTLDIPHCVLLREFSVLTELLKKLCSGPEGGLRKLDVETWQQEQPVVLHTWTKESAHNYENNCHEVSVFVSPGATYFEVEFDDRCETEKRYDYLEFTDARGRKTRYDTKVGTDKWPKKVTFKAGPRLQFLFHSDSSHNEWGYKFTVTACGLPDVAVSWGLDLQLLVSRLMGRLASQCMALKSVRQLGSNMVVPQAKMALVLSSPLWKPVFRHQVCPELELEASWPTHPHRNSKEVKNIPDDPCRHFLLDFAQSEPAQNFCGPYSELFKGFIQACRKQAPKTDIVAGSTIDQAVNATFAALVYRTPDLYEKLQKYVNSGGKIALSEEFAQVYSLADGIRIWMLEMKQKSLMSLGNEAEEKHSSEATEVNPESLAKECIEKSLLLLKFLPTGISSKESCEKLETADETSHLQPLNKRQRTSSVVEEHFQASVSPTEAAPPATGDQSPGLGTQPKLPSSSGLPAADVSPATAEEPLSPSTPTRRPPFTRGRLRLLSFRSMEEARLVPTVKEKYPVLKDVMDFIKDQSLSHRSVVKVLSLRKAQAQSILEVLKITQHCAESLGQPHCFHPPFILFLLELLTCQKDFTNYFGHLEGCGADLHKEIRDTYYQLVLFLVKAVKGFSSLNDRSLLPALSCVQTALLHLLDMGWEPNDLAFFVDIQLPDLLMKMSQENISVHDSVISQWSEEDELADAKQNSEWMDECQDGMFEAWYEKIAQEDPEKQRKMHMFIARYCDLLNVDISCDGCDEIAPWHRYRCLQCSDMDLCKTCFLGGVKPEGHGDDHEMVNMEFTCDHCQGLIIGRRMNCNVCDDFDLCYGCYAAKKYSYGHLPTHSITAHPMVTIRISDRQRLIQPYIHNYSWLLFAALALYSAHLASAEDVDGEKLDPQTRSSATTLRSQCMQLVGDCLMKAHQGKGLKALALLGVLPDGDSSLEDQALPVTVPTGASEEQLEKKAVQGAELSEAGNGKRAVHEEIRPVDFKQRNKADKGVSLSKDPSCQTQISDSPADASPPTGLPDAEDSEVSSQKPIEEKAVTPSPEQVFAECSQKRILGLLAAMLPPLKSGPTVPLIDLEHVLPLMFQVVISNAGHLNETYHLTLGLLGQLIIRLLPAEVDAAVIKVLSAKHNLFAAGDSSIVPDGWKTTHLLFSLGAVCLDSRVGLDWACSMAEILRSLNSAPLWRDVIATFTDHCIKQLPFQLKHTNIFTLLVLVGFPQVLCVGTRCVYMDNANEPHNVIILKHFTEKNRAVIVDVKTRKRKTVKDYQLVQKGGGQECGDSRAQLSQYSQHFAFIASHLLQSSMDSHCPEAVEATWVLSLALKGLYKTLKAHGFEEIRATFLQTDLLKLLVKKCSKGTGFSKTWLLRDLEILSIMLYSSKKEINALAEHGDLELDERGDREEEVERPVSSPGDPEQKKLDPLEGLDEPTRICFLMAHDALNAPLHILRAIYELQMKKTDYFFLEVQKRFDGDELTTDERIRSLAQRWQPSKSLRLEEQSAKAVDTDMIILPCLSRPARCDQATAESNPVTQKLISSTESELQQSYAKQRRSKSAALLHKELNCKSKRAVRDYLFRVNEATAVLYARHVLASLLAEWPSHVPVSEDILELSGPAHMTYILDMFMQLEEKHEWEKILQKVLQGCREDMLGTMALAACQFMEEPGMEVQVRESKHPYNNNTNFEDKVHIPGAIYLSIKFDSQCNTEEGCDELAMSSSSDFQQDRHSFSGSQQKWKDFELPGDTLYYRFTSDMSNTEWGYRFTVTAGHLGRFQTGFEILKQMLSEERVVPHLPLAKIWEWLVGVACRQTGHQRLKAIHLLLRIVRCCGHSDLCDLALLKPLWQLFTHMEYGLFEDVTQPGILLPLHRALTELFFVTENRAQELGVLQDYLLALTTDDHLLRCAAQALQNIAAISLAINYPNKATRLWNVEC
Chain of UniProt Q9Y484 (Q9Y484 whole entry, looked up): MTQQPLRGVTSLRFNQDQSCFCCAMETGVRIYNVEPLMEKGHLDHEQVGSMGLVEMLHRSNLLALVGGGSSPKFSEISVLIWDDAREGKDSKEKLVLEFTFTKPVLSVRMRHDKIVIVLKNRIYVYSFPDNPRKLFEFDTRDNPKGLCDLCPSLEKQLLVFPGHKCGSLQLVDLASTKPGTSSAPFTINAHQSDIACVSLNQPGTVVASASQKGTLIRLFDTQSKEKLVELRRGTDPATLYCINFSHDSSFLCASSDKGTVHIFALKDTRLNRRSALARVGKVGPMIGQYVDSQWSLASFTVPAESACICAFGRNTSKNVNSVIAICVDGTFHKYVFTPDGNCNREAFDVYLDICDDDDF
Chain of UniProt Q9UN37 (Q9UN37 whole entry, looked up): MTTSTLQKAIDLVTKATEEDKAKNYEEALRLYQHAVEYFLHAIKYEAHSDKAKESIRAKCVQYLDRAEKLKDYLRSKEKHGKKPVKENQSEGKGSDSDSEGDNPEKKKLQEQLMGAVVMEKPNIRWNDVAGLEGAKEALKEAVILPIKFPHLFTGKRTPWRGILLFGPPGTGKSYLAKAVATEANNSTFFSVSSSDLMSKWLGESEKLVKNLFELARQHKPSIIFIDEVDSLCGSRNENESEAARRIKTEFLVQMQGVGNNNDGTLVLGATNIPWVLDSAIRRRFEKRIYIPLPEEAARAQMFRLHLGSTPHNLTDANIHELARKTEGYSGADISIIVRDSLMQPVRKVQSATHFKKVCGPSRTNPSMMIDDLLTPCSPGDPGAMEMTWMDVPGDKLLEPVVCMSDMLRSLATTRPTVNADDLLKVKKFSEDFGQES
Chain of UniProt O14980 (O14980 whole entry, looked up): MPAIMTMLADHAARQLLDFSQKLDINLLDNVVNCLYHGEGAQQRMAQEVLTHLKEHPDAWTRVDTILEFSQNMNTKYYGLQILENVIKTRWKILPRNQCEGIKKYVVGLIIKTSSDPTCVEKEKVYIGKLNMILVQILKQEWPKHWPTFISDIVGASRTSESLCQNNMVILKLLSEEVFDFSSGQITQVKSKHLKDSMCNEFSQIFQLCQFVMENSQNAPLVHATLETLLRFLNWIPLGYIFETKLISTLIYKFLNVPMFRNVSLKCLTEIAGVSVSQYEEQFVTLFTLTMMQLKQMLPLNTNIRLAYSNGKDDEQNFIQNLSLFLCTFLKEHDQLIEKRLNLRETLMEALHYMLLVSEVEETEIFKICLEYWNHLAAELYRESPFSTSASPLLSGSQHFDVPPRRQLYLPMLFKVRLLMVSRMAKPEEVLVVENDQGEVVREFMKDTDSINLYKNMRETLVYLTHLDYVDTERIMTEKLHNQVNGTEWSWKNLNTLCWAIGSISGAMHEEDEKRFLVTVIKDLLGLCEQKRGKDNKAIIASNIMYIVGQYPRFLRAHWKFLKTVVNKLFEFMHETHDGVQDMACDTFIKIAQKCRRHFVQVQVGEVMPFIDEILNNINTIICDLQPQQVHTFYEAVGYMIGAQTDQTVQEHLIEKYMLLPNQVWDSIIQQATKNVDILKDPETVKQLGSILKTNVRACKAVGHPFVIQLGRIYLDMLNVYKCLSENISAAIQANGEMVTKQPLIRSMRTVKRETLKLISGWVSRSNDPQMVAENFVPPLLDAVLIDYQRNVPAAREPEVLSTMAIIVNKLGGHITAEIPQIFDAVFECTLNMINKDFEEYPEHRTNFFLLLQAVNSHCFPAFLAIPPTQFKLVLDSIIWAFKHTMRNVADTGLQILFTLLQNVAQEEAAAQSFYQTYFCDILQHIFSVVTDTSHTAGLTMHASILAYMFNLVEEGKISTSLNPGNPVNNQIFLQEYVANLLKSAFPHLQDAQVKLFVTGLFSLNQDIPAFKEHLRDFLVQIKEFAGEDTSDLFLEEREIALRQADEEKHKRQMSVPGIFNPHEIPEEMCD
Chain of UniProt Q9NZ43 (Q9NZ43 whole entry, looked up): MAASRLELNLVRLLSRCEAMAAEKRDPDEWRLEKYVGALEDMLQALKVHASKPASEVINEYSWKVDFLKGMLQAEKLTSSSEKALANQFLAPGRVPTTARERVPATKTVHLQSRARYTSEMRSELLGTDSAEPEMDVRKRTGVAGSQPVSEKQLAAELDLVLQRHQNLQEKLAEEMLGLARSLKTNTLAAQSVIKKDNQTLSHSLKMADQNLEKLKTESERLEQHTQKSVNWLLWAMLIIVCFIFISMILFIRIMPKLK

Consider ZNF593 (UniProt O00488), for which the log2 fold change was -0.029 in assay [1]; 0.191 in assay [2]; -0.001 in assay [3]; 0.044 in assay [4]; 0.027 in assay [5].

On to ZZEF1 (UniProt O43149), for which the log2 fold change in assay [1] was 0.02; in assay [2], -0.263 (active); in assay [3], 0.011; in assay [4], 0.012; in assay [5], 0.004.

Take VPS18 (UniProt Q9P253): the log2 fold change in assay [1] was -0.016; in assay [2], -0.386 (active); in assay [3], 0.04; in assay [4], 0.015; in assay [5], -0.006.

Turning to VPS4A (UniProt Q9UN37), the log2 fold change in assay [1] was -0.026; in assay [2], -0.356 (active); in assay [3] it was 0.059; in assay [4], -0.013; in assay [5], 0.038.

Regarding XPO1 (UniProt O14980), the log2 fold change in assay [1] is 0.009; in assay [2], -0.233 (active); in assay [3], 0.003; in assay [4], -0.001; in assay [5] it was 0.036.

In the case of ZSWIM8 isoform 4 (UniProt A7E2V4), the log2 fold change in assay [1] is 0.079; in assay [2], -0.07; in assay [3], 0.081; in assay [4], 0.071; in assay [5], -0.018.

For the target USE1 (UniProt Q9NZ43), the log2 fold change in assay [1] is -0.113; in assay [2], -0.029; in assay [3], 0.028; in assay [4] it was 0.053; in assay [5], -0.036.

In the case of WDR45 isoform 2 (UniProt Q9Y484), the log2 fold change is 0.018 in assay [1]; 0.025 in assay [2]; 0.016 in assay [3]; 0 in assay [4]; 0.009 in assay [5].

Take VASP (UniProt P50552): the log2 fold change in assay [1] is 0.035; in assay [2], 0.015; in assay [3], 0.015; in assay [4] it was 0.01; in assay [5] it was -0.013.
